Screening results: PubChem, National Center for Advancing Translational Sciences (NCATS)
RE007 growth inh: less growth of the S. pombe RE007 Vpr strain; AID 651644; Potency, µM (highest dose often 92.2 µM), for inactives: at the top dose activity change, negative = less growth, hits mostly inhibitors; 360,000 tested, 0.21% active; S. pombe RE007 Vpr strain, BacTiter-Glo ATP luminescence, 24 h; active = well fitted falling curve with a large enough effect; inconclusive = small, poorly fitted or top-dose-only effect; inactive = no such curve, though single readings can be large or run the other way; note: % is set by controls: 0 for no effect and ±100 for the full control effect; nearly all actives have a fitted effect of over 50% in size
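Fission yeast strain RE007, carrying one chromosomally integrated HIV-1 vpr copy, was seeded at OD 0.01 in PMG+AL medium with 23 nL pinned compound. After 24 h at 30 °C and 99% humidity, viability was read by BacTiter-Glo luminescence.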
Pf growth 48h: inhibits P. falciparum growth in the first generation, 48 h | P. falciparum luciferase growth in erythrocytes, 48 h | Potency, µM (highest dose often 28.7 µM), inactives show at the top dose activity change, negative = inhibition, hits mostly inhibitors | 310,000 tested, 5.9% active | AID 504832; active = well fitted inhibition curve with a large enough effect; inconclusive = small, poorly fitted or top-dose-only effect, or another doubt; inactive = no such curve, though single readings can be large or run the other way; note: % is set by controls: 0 for no effect and ±100 for the full control effect
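Cell-based growth assay: transgenic P. falciparum expressing firefly luciferase, cultured in red cells within RPMI 1640 containing 0.5% w/v Albumax, 24 mM bicarbonate and gentamycin. A drop in luciferase activity indicates inhibition.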
SARS PLpro yeast: blocks SARS-CoV papain-like protease in a yeast assay | S. cerevisiae expressing SARS-CoV PLpro, growth rescue | Potency, µM (series often up to 32.9 µM), inactives show at the top dose activity, positive = growth rescue, hits mostly activators | 330,000 tested, 0.19% active | AID 485353; note: 0% is about no effect; nearly all actives have a fitted effect of over 55% in size
NS1 inh: inhibitors of influenza NS1 protein function. Potency, µM (doses to about 46.1 µM), inactives show top-dose activity, positive = more growth. 270,000 tested, 0.4% active. AID 2326; note: actives are rising curves; nearly all actives have a fitted effect of over 50% in size
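Growth recovery, yeast-based: influenza A NS1 expressed in S. cerevisiae causes slow growth, and suppressors are detected by OD600. The parent strain without NS1 is used as positive control.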
Pf growth 96h: inhibits malaria parasite growth, 96 h. AID 504834. 320,000 tested, 6.9% active. P. falciparum luciferase reporter growth, 96 h. Potency, µM (doses to about 28.7 µM), for the others: top-dose activity change, negative = inhibition, hits mostly inhibitors; active = well fitted inhibition curve with a large enough effect; inconclusive = small, poorly fitted or top-dose-only effect, or another doubt; inactive = no such curve, though single readings can be large or run the other way; note: % is set by controls: 0 for no effect and ±100 for the full control effect
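Compounds incubated with erythrocytes infected by luciferase-expressing P. falciparum (2% hematocrit, 0.05% parasitemia final) for 96 hours, 37 C in 5% CO2. Growth inhibition scored as decreased luciferase luminescence.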
An asterisk follows results filed as active; ? = inconclusive; . = no result shown; [ ] = dose if it differs, or a comment. Only some compounds are listed: those with a hit (about 9.5% of all), similar ones and a draw of the others. Unless noted, calls come from the whole dose curve. Potency is the fitted concentration of half-maximal effect.

SMILES	RE007 growth inh	Pf growth 48h	SARS PLpro yeast	NS1 inh	Pf growth 96h
CCS(=O)(=O)Nc1cccc(C(=O)O)c1	-11%	-5%	0%	1%	0%
CCC(=O)NC(c1cccc([N+](=O)[O-])c1)c1c(OC(C)=O)ccc2ccccc12 (configuration not stated)	-4%	13µM*	-22%	-9%	23%
CCC1=[N+](CC(=O)c2ccc(Br)cc2)CCn2c(C)ccc21	-14%	5.9µM*	7%	7%	?
C#CCOCCOCCOCCNc1nc(N2CCN(C(=O)CCCCCCCCCCNC(=O)[C@H]([C@@H](C)CC)n3cc(CCCCN=C(N)N)nn3)CC2)nc(N2CCN(C(=O)CCCCCCCCCCNC(=O)[C@H](CCCCN)n3cc(C[C@@H](C)CC)nn3)CC2)n1	.	9.3µM*	0%	.	5.2µM*
CCCNC(=O)N(C)C[C@H]1Oc2ncc(C#CCc3ccccc3)cc2C(=O)N([C@H](C)CO)C[C@H]1C	-5%	.	.	.	.
Cc1[nH]n(-c2ccccc2)c(=O)c1/C=N/Nc1nncc(-c2ccccc2)n1	-24%	0.41µM*	8%	-8%	0.59µM*
COCCCn1c(SCc2ccc(OC)cc2)nc2cc(OC)c(OC)cc2c1=N	0%	?	-3%	21%	?
Nc1nc2c(nnn2C2CC(O)C(CO)O2)c(=O)[nH]1 (configuration not stated)	-11%[18.4 µM]	.	.	.	.
O=C(COC(=O)COc1cccc(C(F)(F)F)c1)NC(=O)NC1CCCCC1	8%	2%	-7%	.	-4%
CCOC(=O)c1c(-c2ccc(C)o2)csc1NC(=O)COC(=O)c1ccc(NC(N)=O)cc1	2%	8.3µM*	15%	11%	.
CCC1(c2ccccc2)NC(=O)N(CC(=O)N2CC(=O)Nc3ccccc32)C1=O (configuration not stated)	2%	?	0%	.	?
COc1ccc(C(=O)CN2C(=O)c3ccccc3S2(=O)=O)cc1	-5%	7.4µM*	-1%	-3%	76%
Cc1occc1-c1nnc(SCC(=O)NCCc2ccccc2)n1C(C)c1ccccc1 (configuration not stated)	5%	?	-1%	-36%	8.3µM*
COc1ccc(/C=C/c2nc3ccccc3n2C)cc1	32µM*	86%	-22%	.	20%
O=C1OCCN1C(=O)[C@H]1[C@H](c2ccc([N+](=O)[O-])cc2)C(c2ccc(F)cc2)=NN1c1ccc(Br)cc1	2%	.	18%	.	.
Cc1cc(/C=N\NC(=O)CC(=O)NC2CCCCC2)c(C)n1-c1cccc(Cl)c1Cl	.	-6%	7%	-4%	8.3µM*
CC(=O)OCC(=O)[C@@]1(O)[C@H](C)C[C@@H]2[C@H]3CCC4=CC(=O)C=C[C@]4(C)[C@]3(F)[C@@H](O)C[C@@]21C	.	-3%[12.8 µM]	.	.	-22%[12.8 µM]
COc1ccc(O)c(CNn2c(-c3ccc(Br)cc3)nc3ccccc3c2=O)c1	-12%	9.3µM*	-5%	.	-11%
CCOc1ccc2nc(NC(=S)NCc3ccccc3)sc2c1	-14%	.	24%	2%	4.1µM*
CCOc1ccc(C(=O)NCC2CCCN2S(=O)(=O)c2cccs2)cc1 (configuration not stated)	5%	?	-5%	.	?
CCn1c(COc2cccc(C)c2)nnc1SCC(=O)CC(=O)Nc1ccccc1OC	-1%	?	4%	14%	18%
CCCCn1c(=O)[nH]c(=O)c2c1nc(Cn1ncc(Cl)c(Cl)c1=O)n2CCC	2%	?	2%	14%	?
CCCCCCCNC(=O)C1(CC2CC(c3ccccc3)=NO2)CCNCC1 (configuration not stated)	-2%	12µM*	9%	.	?
N[C@@H](CSC1(c2ccc(Cl)cc2)c2ccccc2-c2ccccc21)C(=O)O	.	.	.	13%	.
CC(C)c1ccc(CN2CCC(Oc3ccc(C(=O)N4CCCC4)cc3)CC2)cc1	5%	6.6µM*	-4%	1%	-31%
SMILES	RE007 growth inh	Pf growth 48h	SARS PLpro yeast	NS1 inh	Pf growth 96h
COc1ccc(C=O)cc1COc1ccccc1F	-18%	23%	8%	-12%	8.3µM*
COc1ccc2nc3n(c(=O)c2c1)-c1ccc(Cl)cc1C(=O)NC3Cc1ccc(O)cc1 (configuration not stated)	3%	.	.	.	.
COc1ccccc1/C=N/NC(=O)c1ccc(NC(=O)c2cccc([N+](=O)[O-])c2)cc1	.	5.2µM*	-1%	.	-1%
O=C(NCc1ccccc1)c1ccc(CN2CCC(Cc3ccccc3)CC2)cc1	-4%	13µM*	-1%	9%	-4%
C[C@H]1[C@H](C)CC[C@]2(C)CC[C@]3(C)C(=CC[C@@H]4[C@@]5(C)CC[C@@H](O)[C@](C)(C(=O)O)[C@@H]5CC[C@]43C)[C@H]12	.	?	1%	-7%	13µM*
CCn1c(SCc2nc3ccccc3[nH]2)nnc1-c1ccccc1OC	-4%	?	23%	8%	3.7µM*
O=C(O)CCCC(=O)Nc1cc([N+](=O)[O-])ccc1O	-3%	3%	0%	-3%	13µM*
CCN(CC)C(=O)C1CCN(Cc2cn(C)nc2-c2ccc(Oc3ccccc3)cc2)CC1	-6%	7.4µM*	1%	-3%	-26%
Cc1ccc(OCC(=O)Nc2sc3c(c2C#N)CCC3)cc1	1%	117%	-5%	-45%	58%
O=C(COc1ccc(Br)cc1)Nc1ccccc1N1CCCC1	-14%	-29%[5.75 µM]	0%	.	?
CC1(C(=O)Nc2ccc3c(c2)OCCO3)CN(S(C)(=O)=O)CC(=O)N1C1CCCCCC1 (configuration not stated)	-10%	.	.	.	.
CC1CC(C)(C)NC(=S)N1CCC(=O)Nc1ccc2c(c1)OCCO2 (configuration not stated)	17%	-21%	0%	.	1.5µM*
O=C(NCc1ccccc1)C1CCCN1S(=O)(=O)c1cccc2cccnc12 (configuration not stated)	-1%	-6%	7%	2%	4.7µM*
C=C1C(=O)O[C@@H]2C[C@@H](C)[C@@H]3C=CC(=O)[C@@]3(C)[C@@H](OC(=O)CC(=O)O[C@H]3[C@@H]4C(=C)C(=O)O[C@@H]4C[C@@H](C)[C@@H]4C=CC(=O)[C@]43C)[C@H]12	1%	1µM*	-2%	5%	1.3µM*
COc1ccc(CNC(=O)CNC(=O)c2ccc(C(C)(C)C)cc2)cc1OC	0%	?	2%	3%	?
Nc1ncc2c(n1)-c1ccoc1CC2	-2%	-9%	0%	3%	-2%
CC(C)C(=O)N1CCCC1(C)C(=O)Nc1ccc(-n2cccc2)cc1 (configuration not stated)	8%[18.4 µM]	.	.	.	.
COc1ccccc1N1CCN(Cc2cc3c(cc2O)OCO3)CC1	-18%	15µM*	3%	3%	-15%
COc1ccc(C2=Nc3ccccc3N(C(=O)c3ccc(C(F)(F)F)cc3)C2C(=O)Nc2ccc3c(c2)OCCO3)cc1 (configuration not stated)	-6%	.	.	.	.
Cc1ccc(S(=O)(=O)N2CCN(C(=O)CSc3nncs3)CC2)cc1	7%	16%	0%	7%	-5%
Cc1cc(N2CCCCCC2)n2nc(C)c(-c3ccccc3)c2n1	-9%	15%	2%	-5%	?
O=C(NCCCN1CCOCC1)c1ccc2c(c1)N(Cc1ccccc1F)C(=O)c1ccccc1S2=O (configuration not stated)	-15%	-24%	6%	-2%	15µM*
O=C1C(c2ccc(F)cc2)N(CC2COc3ccccc3O2)C(=O)CN1C1CCCCC1 (configuration not stated)	-11%	2.3µM*	5%	5%	?
COc1cc2c(c(OC)c1OC)C(c1ccccc1C)CC(=O)O2 (configuration not stated)	6%	.	-3%	.	.
CC(C)CC(C(=O)NC1CCCCC1)N(Cc1ccccc1)C(=O)c1snc(C(N)=O)c1N (configuration not stated)	19%	?	-3%	1%	?
